# The whole screen tested about 59,000 compounds, of which about 6,500 (11%) were called active. Not shown: some 15% with an inconclusive outcome. No stated cut-off is given here; in the data, active means max dye-equivalent concentration above about 10 nM; inconclusive means mostly about 1.1 nM to 9.6 nM; inactive means weaker than that. The full list was thinned out, with actives kept by preference.
# Experiment: qHTS Assay for Spectroscopic Profiling in A350 Spectral Region
# Conditions: Compound autofluorescence, 340/450 nm, Alexa 350 dye-equivalents; active compounds read high
row,SMILES,max dye-equivalent concentration
1,Cc1ccc(S(=O)(=O)N2CCN(Cc3cccc(C)c3O)CC2)cc1,inactive
2,CN1CCN(C(=O)c2ccc(NS(=O)(=O)c3ccccc3)cc2)CC1,inactive
3,CNC(=O)C1CC(=O)N(Cc2ccc3c(c2)OCO3)C(=Nc2ccc(F)cc2)S1 (configuration not stated),inactive
4,COc1cc(NS(=O)(=O)c2ccc(NC(C)=O)cc2)cc(OC)c1,inactive
5,CC(C)CCNC(=O)CN(C(=O)Cn1nnc(-c2ccc(F)cc2)n1)C1CCCC1,inactive
6,CC(=O)Nc1cccc(NC(=O)c2c(-c3ccccc3)noc2C)c1,inactive
7,CN(C)c1ccnc2sc3c(=O)n(Cc4ccccc4)cnc3c12,32 nM (active)
8,COc1ccc(NC(=O)c2c(C)oc3c2CCCC3)cc1,inactive
9,O=C(NCc1cn2ccsc2n1)Nc1cccc(Cl)c1,inactive
10,COc1ccccc1-c1nc(N2CCN(C)CC2)c2ccccc2n1,inactive
11,CCOc1ccc(OCC)c(NC(=O)C2CCN(S(=O)(=O)c3c(C)noc3C)CC2)c1,inactive
12,CCc1nnc(NC(=O)c2ccc(S(=O)(=O)NC3CCCCC3)cc2)s1,inactive
13,O=C(Cn1ccc(=O)[nH]c1=O)Nc1ccc(C(=O)O)c(O)c1,inactive
14,O=c1[nH]c(=O)n([C@H]2C[C@H](O)[C@H](CO)O2)cc1Br,inactive
15,Cc1ccc2nc(-c3ccc(SCC(=O)Nc4cc(C)on4)nc3)[nH]c2c1,30 nM (active)
16,O=c1c(-c2cccs2)nc2cnc(Oc3ccccc3)nc2n1-c1ccccc1,21 nM (active)
17,COc1ccc(CCn2nnnc2C(c2ccccc2)N2CCN(C)CC2)cc1OC (configuration not stated),inactive
18,COc1ccc(NC(=O)N2CC3(CCN(C(C)=O)CC3)C2)cc1,inactive
19,COCCCN1C(=O)c2ccc(C(=O)Nc3ccc(OC)cc3OC)cc2C1=O,inactive
20,Cn1nc(-c2ccc(N3CCOCC3)c(NC(=O)c3ccccc3)c2)c2ccccc2c1=O,inactive
21,CC(=O)Nc1cccc(-c2cnc3ccccc3n2)c1,inactive
22,O=C(NC1CCCCC1)c1ccc2c(=O)n(CC3CCCO3)c(=O)[nH]c2c1 (configuration not stated),15 nM (active)
23,COc1ccc(CCNS(=O)(=O)c2ccc(C(=O)NCc3ccco3)cc2)cc1OC,inactive
24,COC(=O)c1c(NC(=O)c2cccs2)sc2c1CCCC2,65 nM (active)
25,CCOc1cc2c(cc1OCC)C(C(=O)O)C(c1ccc(OC)c(O)c1)N(C)C2=O (configuration not stated),inactive
26,c1csc(CN2CCN(Cc3cccs3)C2c2cccs2)c1,inactive

row,SMILES,max dye-equivalent concentration
1,O=c1cnc2cnc(Nc3ccccc3)nc2n1Cc1ccc(F)cc1,inactive
2,Cc1ccsc1C(=O)OCC(=O)c1cc2ccccc2o1,inactive
3,CC(=O)NC1=NC(=O)CS1,inactive
4,O=C(Nc1cc(N2CCOCC2)ncn1)NC1(C(F)(F)F)Oc2ccc(Cl)cc2O1 (configuration not stated),inactive
5,O=C1C=C(NCCNc2c(F)c(F)c(CO)c(F)c2F)CCC1,inactive
6,O=C(COC(=O)CCC(=O)c1cccs1)NCc1ccco1,inactive
7,C[N+]1(CCN=C=NC2CCCCC2)CCOCC1,inactive
8,Cc1ccc2cc(C#N)c(SCC(=O)NCC3CCCO3)nc2c1C (configuration not stated),inactive
9,COc1ccc(OC)c(C(c2nnnn2C(C)(C)C)N2CCc3ccccc3C2)c1 (configuration not stated),inactive
10,Cc1ccnc(N2CCCC(C(=O)Nc3cc(F)ccc3C)C2)n1 (configuration not stated),inactive
11,Cn1c(C(=O)NCCN2CCc3ccccc3C2)cc2c(=O)[nH]c3ccccc3c21,inactive
12,COCCNC(=O)c1ccccc1-c1nc(-c2ccccc2Cl)no1,inactive
13,CC1(C)Cc2cccc(OCC(=O)Nc3nccs3)c2O1,inactive
14,O=C(CSc1nc2cc3c(cc2c(=O)n1CCC1=CCCCC1)OCO3)NCc1ccco1,inactive
15,CCC(=O)N(Cc1cc2cc(OC)ccc2[nH]c1=O)c1ccccc1C,170 nM (active)
16,O=S(=O)(NCc1ccccn1)c1ccc(Br)s1,inactive
17,COc1ccc(-c2c3c(=O)n(C)c(=O)n(C)c3cn2NC(C)=O)cc1,2600 nM (active)
18,CC1CCCN(c2ccc(C(=O)NCCc3ccccc3)cn2)C1 (configuration not stated),inactive
19,CCOC(=O)CSc1nnc(-c2ccncc2)o1,inactive
20,Cc1cc(Br)ccc1NC(=O)C1CCCO1 (configuration not stated),inactive
21,O=C(CN1C(=O)CCC1=O)Nc1ccc(S(=O)(=O)N2CCOCC2)cc1,inactive
22,O=c1[nH][nH]c(=O)c2cc(N3CCCC3)ccc12,47 nM (active)
23,COc1cc(C2C(C(=O)c3ccc(C)o3)=C(O)C(=O)N2Cc2cccnc2)ccc1O (configuration not stated),inactive
24,CCN(CC(=O)NCc1cccs1)c1nnnn1-c1ccccc1,inactive
25,Cc1cccc(N2CCN(C(c3ccccc3)c3nnnn3CC3CCCO3)CC2)c1C (configuration not stated),inactive
26,COCCNc1cc(-c2c(C)noc2C)ncn1,14 nM (active)
